Assay outcomes as filed in PubChem BioAssay.
Most compounds without a hit are left out; they make up all but 3.4% or so of the library.
Bst PK mod: pyruvate kinase (B. stearothermophilus) modulation; purified pyruvate kinase, luminescence ATP production; ribose 5-phosphate activator present at AC10; AID 361; Potency, µM; 51,000 tested, 1.2% active; in the data active = potency below about 11 µM; inconclusive = mostly about 12 µM to 25 µM;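 the screen sought inhibitors and activators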;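 note: scaled between full activation by ribose 5 phosphate and full inhibition by luteolin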
Luciferase inh: inhibitors of firefly luciferase. P08659. purified firefly luciferase, luminescence, 8 min. Potency, µM (doses to about 57.1 µM), for the others: at the highest dose activity change, negative = inhibition, usual class: inhibitors. 72,000 tested, 2.2% active. AID 411; active = well fitted inhibition curve with a large enough effect; inconclusive = small, poorly fitted or top-dose-only effect; note: % is set by controls: 0 for no effect and ±100 for the full control effect; nearly all actives have a fitted effect of over 40% in size
Target sequence (P08659 whole entry, looked up): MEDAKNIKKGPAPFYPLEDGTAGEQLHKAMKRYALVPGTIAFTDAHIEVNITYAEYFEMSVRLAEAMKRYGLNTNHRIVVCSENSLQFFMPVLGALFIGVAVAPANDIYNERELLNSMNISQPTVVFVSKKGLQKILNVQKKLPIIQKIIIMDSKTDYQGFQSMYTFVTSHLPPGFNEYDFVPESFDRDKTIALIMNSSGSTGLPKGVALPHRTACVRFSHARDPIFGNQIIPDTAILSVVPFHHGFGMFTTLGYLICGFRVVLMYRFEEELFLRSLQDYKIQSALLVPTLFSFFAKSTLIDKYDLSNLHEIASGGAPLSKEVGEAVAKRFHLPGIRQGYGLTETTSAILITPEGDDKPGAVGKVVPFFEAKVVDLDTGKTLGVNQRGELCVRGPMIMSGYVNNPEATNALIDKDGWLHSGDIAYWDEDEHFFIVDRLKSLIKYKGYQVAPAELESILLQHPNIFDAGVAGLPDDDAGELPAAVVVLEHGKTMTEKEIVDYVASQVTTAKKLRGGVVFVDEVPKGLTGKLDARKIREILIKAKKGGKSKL
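Luminescence read-out after 8 min at room temperature; enzyme reaction used luciferin plus 10 uM ATP (linear range) in imidazole buffer pH 7.2 with KCl, MgCl2, Tween 20 and BSA. Each sample was run as a titration.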
GBA activity: human lysosomal glucosylceramidase modulation; Potency, µM; purified enzyme, resorufin glucoside fluorescence (screen aimed at inhibitors), 20 min; 48,000 tested, 1.1% active; P04062; in the data active = potency below about 15 µM; inconclusive = mostly about 16 µM to 33 µM;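 note: the screen sought inhibitors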
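Compounds titrated against 0.2 nM normal enzyme, 30 uM resorufin beta-D-glucopyranoside substrate, citrate/phosphate buffer with taurocholate and tween-20, pH 5.9. Reaction ran 20 min at room temperature; fluorescence (Ex 548/Em 600) gave AC50.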
* marks the source's active call; other numbers are inactive results; i = inactive; u = inconclusive; x = no result shown; [ ] = dose if it differs, or a comment. Potency is the fitted concentration of half-maximal effect.

SMILES	Bst PK mod	Luciferase inh	GBA activity
O=c1oc2c3c4c(cc2cc1-c1nc2ccccc2[nH]1)CCCN4CCC3	x	2µM*	x
Cc1onc(-c2ccccc2Cl)c1C(=O)Nc1ccc(F)c(F)c1	>57	1.0%	i
COc1cccc(C(=O)Nc2cnc(NC(=O)c3ccco3)cc2C)c1	>57	-4.1%	>76.9
Cc1ccnc(NC(=O)Nc2ccc(F)cc2)c1	x	10µM*	x
O=C1C(c2ccncc2)=C(O)c2ccccc21	u	12.6µM*	>76.9
Cn1c(=O)c2c(nc(Cc3ccccc3)n2CC(=O)O)n(C)c1=O	x	0.8%[11.4 µM]	x
Nc1nc(-c2ccc(Br)cc2)cs1	i	12.6µM*	>76.9
COc1ccc(Oc2ncc3ncc(=O)n(C4CC4)c3n2)cc1	x	0.2%[11.4 µM]	x
CS(=O)(=O)Nc1cccc(-c2cncnc2Nc2ccc(F)cc2)c1	x	-0.6%[2.29 µM]	x
CN1CCN(Cc2nc3c(c(=O)n(C)c(=O)n3C)n2Cc2ccccc2Cl)CC1	x	12.6µM*	x
Cc1onc(-c2ccccc2)c1C(=O)OCC(=O)c1ccccc1	>57	0.5%	>76.9
COc1ccc([C@@H]2CC(=O)c3c(O)cc(O[C@@H]4O[C@@H](CO[C@@H]5O[C@@H](C)[C@@H](O)[C@@H](O)[C@H]5O)[C@@H](O)[C@@H](O)[C@H]4O)cc3O2)cc1O	x	1.4%[11.4 µM]	x
Clc1ccc(-n2nnnc2-c2ccccc2)cc1	>57	-0.1%	>76.9
Cc1cccc(Nc2nc(N)nc(CN3CCN(c4ccccc4)CC3)n2)c1	>57	1.4%	4.34*
O=C(COC(=O)c1ccco1)Nc1ccc2c(c1)OCCO2	u	10µM*	>76.9
CC(C)(C)n1ncc2c(=O)n(Cc3ccc(Cl)cc3Cl)cnc21	2.88*	-16.4%	>76.9
FC(F)Sc1nnc(-c2cccs2)n1-c1ccccc1	>57	-1.8%	>76.9
O=C(Nc1ccc2c(c1)OCO2)C1CCCN1C(=O)OCc1ccccc1 (stereo not drawn)	x	-9.4%	x
CCOc1ccc2nc(N3CCC(C(=O)Nc4nnc(CC)s4)CC3)sc2c1	x	-6.4%	x
Cc1[nH]n2c(=O)c3c(nc2c1-c1ccc(Cl)cc1)CCC3	>57	0.8%	11.7*
Cc1noc(C)c1C(=O)N1CCC2(CC1)CCN(c1cccc(-c3ccccc3)c1)CC2	x	0.7%[11.4 µM]	x
Brc1ccc(-c2csc(/N=C/N3CCOCC3)n2)cc1	u	-9.6%	>76.9
CC(C)(C)n1ncc2c(=O)n(CC(=O)Nc3ccc(Cl)cc3)cnc21	>57	-0.9%	>76.9
Cc1ccc(C2C3CSCC=C3C(C#N)=C(N)C2(C#N)C#N)cc1 (stereo not drawn)	>57	-2.2%	11.8*
Cn1nnnc1SCc1csc(Nc2ccccc2)n1	>57	-4.3%	>76.9
SMILES	Bst PK mod	Luciferase inh	GBA activity
CC(=O)Nc1ccc(N/C=C/C(=O)c2ccc(C)o2)cc1	i	15.8µM*	>76.9
c1ccc(CNc2nc3ccccc3[nH]2)cc1	u	12.6µM*	>15.4
O=C1CN2C(=Nc3ccc(Cl)cc3C2c2ccccc2)CN1 (stereo not drawn)	>57	-1.8%	1.26*
CCOC(=O)c1cnc(-n2nc(C)cc2C)nc1Nc1ccc(N(C)C)cc1	>57	-5.0%	>76.9
Brc1ccc(-c2nc(-c3cccnc3)no2)o1	x	-20.1%	>76.9
CN(C)c1ncc2nc(-c3ccc(F)cc3)c(=O)n(CCC#N)c2n1	x	0.2%[11.4 µM]	x
O=C(Nc1ccc2c(c1)OCCO2)c1ccco1	x	10µM*	x
CCCCn1nc(NC(=O)c2cccs2)c2cc3cc(OC)ccc3nc21	x	u	i
c1ccc(-c2nc3cc(Oc4ccc5oc(-c6ccccn6)nc5c4)ccc3o2)nc1	>57	-6.5%	>76.9
CCOCC(=O)Nc1nc2ccc(OCC)cc2s1	i	-29.1%	>76.9
Cc1cnc(CNc2ccnc(-c3cccc(C#N)c3)n2)cn1	x	-2.2%[2.29 µM]	x
CCOCC(=O)Nc1nc2ccc(S(C)(=O)=O)cc2s1	>57	-0.9%	>76.9
C=CCn1c(C)cc(C(=O)CSc2nc3ccccc3o2)c1C	i	15.8µM*	>76.9
CCN1CCN(c2cc(C)c3cc(NC(=O)c4ccncc4)ccc3n2)CC1	x	0.0%	x
COC(=O)c1sc(NC(=O)COc2ccccc2OC)nc1C	x	-2.7%	x
CC(=O)Nc1ccc(N2CCN(C(C)=O)CC2)cc1	>57	0.6%	>76.9
Cc1ccc(-c2nc(Nc3ccccc3)n[nH]2)cc1	u	12.6µM*	>76.9
Cc1ccnc(NC(=O)Nc2ccc3c(c2)N(C)C(=O)CS3)c1	i	-18.3%	>76.9
COC(=O)Cc1c(C)c2ccc(OCC(C)=O)c(C)c2oc1=O	>57	-2.3%	>76.9
Cc1onc(-c2ccccc2Cl)c1C(=O)Nc1cccc(-c2cn3cccnc3n2)c1	>57	-2.1%	11.4*
OC[C@@H]1O[C@@H](n2cnc3c(N[C@H]4CCC[C@@H]4O)ncnc32)[C@H](O)[C@H]1O	x	1.1%	x
Nc1nc(CSc2n[nH]c(-c3ccccc3)n2)nc(Nc2ccccc2)n1	x	-2.9%	i
COc1ccc(N(CC(=O)NC2CCCCCC2)S(=O)(=O)c2c(C)nn(C)c2C)cc1	>57	0.0%	>76.9
CCCC(=O)Nc1nc2ccc(OC)cc2s1	x	12.6µM*	x
O=C(Nc1cccnc1)C1CCCN1S(=O)(=O)c1ccc(Cl)c(Cl)c1 (stereo not drawn)	4.69*	1.6%	x
Cc1ccc2nc(C3CCN(C(=O)NCc4ccccc4)CC3)[nH]c2c1	>11.4	-23.6%	u
Cc1cc(N2CCC(C)CC2)n2nc(C)c(-c3ccccc3)c2n1	>57	2.3%	>76.9
CC(=O)[C@H]1[C@@H]2C(=O)N(c3cccc(Cl)c3)C(=O)[C@@H]2[C@H]2c3ccccc3C=CN21	>11.4	-0.9%[25.5 µM]	x
